For 37 compounds, growth results are on record in PubChem BioAssay (NCI).

About 83,000 compounds went through this panel and 20% of them were active in at least one assay; those are over-represented in the sample as a whole.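 Percent growth is the endpoint: 0 to 100 indicates growth inhibition (40 means 60% inhibition), 0 means no net growth, and negative values indicate cell death.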 Calls of active or inactive are those of the source. The calls were made as follows: active = growth percent below 10; inactive = the rest.

This experiment relates to T-47D breast. Put plainly: NCI-60 one-dose screen, 48 h (100 = growth as untreated, 0 = no growth, -100 = all killed). Particulars: 10 µM unless noted.
As for `COc1ccc2c(c1)C(=O)/C(=C/c1cccc(OCC(=O)c3ccccc3)c1)CC2`, the growth is 70.6% (inactive).
In the case of `NC(=Nc1ccccc1)SCCCCSC(N)=Nc1ccccc1`, the growth was 62.2% (inactive).
Take `CC/C(=C\c1ccc(N(C)C)cc1)c1ccncc1`: the growth is 40% (inactive).
Regarding `CCOC(=O)c1cc(-c2cccnc2)nc2c(Cl)cc(Cl)cc12`, the growth was 85.3% (inactive).
Turning to `Clc1ccc(-n2cnc3c(Cl)ncnc32)cc1Cl`, the growth was 82.2% (inactive).
`O=C(CSCC(=O)N/N=C/c1ccccc1O)N/N=C\c1ccccc1O`: the growth was 35.5% (inactive).
Consider `COc1ccc(C(=O)COc2cccc(/C=C3\Oc4ccc5ccccc5c4C3=O)c2)cc1`, for which the growth was 37.9% (inactive).
Regarding `CC(=O)NC1(C(=O)O)CCCC1`, the growth was 128% (inactive).
On to `CCOC(=O)C1=NN(c2ccc(Cl)cc2)C2C3N(c4ccc(Cl)cc4)N=C(C(=O)OCC)N3c3ccccc3N12` (configuration not stated), for which the growth is 102% (inactive).
As to `CC(=O)Oc1ccc(C23c4ccccc4C2(OC(C)=O)c2cc(OC(C)=O)ccc23)cc1` (configuration not stated), the growth is 38.9% (inactive).
Regarding `COc1ccc(/C=C2\NC(=S)NC2=O)cc1`, the growth was 86.3% (inactive).
Next, `O=C(/C=C/c1ccccc1)CC(c1ccccc1)N1CCOCC1` (configuration not stated): 81.3% (inactive); `CCn1c2ccccc2c2ccc(C(C)=O)cc21`: 96.6% (inactive).
Regarding `Cc1ccc(C=C2C(Cl)=C(Cl)C(Cl)=C2Cl)cc1`, the growth is -44.6% (active).
With `Cc1ccccc1NC(=O)c1cc2ccccc2cc1O`, the growth is 49.9% (inactive).
Turning to `c1ccc(-n2nnnc2-c2cccc3ccccc23)cc1`, the growth was 31.8% (inactive).
Take `Nc1ccccc1-c1ccc([N+](=O)[O-])cc1`: the growth is 38.6% (inactive).
As for `c1cnc2ccc3ncccc3c2c1`, the growth is 116% (inactive).
As for `CC(=O)n1c2ccccc2c2ccccc21`, the growth was 105% (inactive).
On to `CC1=CC(=O)C(C(C)=Nc2ccccc2Cl)C(=O)O1` (configuration not stated), for which the growth was 105% (inactive).
For the compound `COc1c(O)cc2oc3cc(O)c(CC=C(C)C)c(O)c3c(=O)c2c1C/C=C(\C)CCC=C(C)C`, the growth is 77.1% (inactive).
As to `CCOC(=O)c1ccccc1OC(=O)NNc1ccccc1`, the growth was 57.3% (inactive).
The result for `O=C(/C=C/c1cc2ccccc2[nH]c1=O)c1ccc(O)cc1` reads 66.1% (inactive).
Regarding `COc1cc(/C=C2\COc3ccc(O)cc3C2=O)cc(OC)c1`, the growth is 60.3% (inactive).
As to `ClC1=C(Cl)C(Cl)=C(Cl)C1=C/C=C/c1ccccc1`, the growth was -4.63% (active).
On to `COc1cccc(CCC2C(=O)CCCC2=O)c1`, for which the growth is 97.4% (inactive).
Regarding `CSc1ncc2ncn(C3OC(CO)C(O)C3O)c2n1` (configuration not stated), the growth is 101% (inactive).
On to `CN(C)CCCN1c2nc3ccccc3cc2Sc2cc3ccccc3nc21`, for which the growth was -71.9% (active).
For `Cc1c(C)c(N2C(=O)C=CC2=O)c(C)c(C)c1N1C(=O)C=CC1=O`, the growth is 113% (inactive).
Regarding `CC12CCC3C(CCC4CC(=O)/C(=C\O)CC43C)C1CCC(=O)O2` (configuration not stated), the growth was 117% (inactive).
Regarding `CC(C)C/C(=N\NC(=O)c1ccncc1)c1cc(Cl)ccc1O`, the growth is 25.1% (inactive).
As to `OC(Cc1cccnc1)c1ccccc1` (configuration not stated), the growth is 112% (inactive).
With `Cn1cnc([N+](=O)[O-])c1S(=O)(=O)Oc1ccc(Cl)cc1`, the growth was -31.1% (active).
With `O=C(N1CCC(CN=c2cc3n(-c4ccc(Cl)cc4)c4ccccc4nc-3cc2Nc2ccc(Cl)cc2)CC1)N1CC1`, the growth was -46.8% (active).
The result for `CN1COc2ccc3ccccc3c2C1` reads 88.2% (inactive); that for `CCCCCCCC1(C)NC(=O)NC1=O` (configuration not stated), 123% (inactive).
In the case of `CC(O)c1nc2c(c(=O)n(C)c(=O)n2C)n1C` (configuration not stated), the growth was 97.6% (inactive).
